Data on 59 compounds can be found in PubChem BioAssay AID1626 (SRMLSC, 2009).

SMILES strings stand for the structures. Screen size: about 220,000 compounds; about 2,000 (0.91%) were called active. Roughly 2% stayed inconclusive and do not appear here. Only a sample is shown. Results with a measured potency or affinity are listed apart. Values without a mark were called inactive. Cut-off read from the data, not from the text of the source: inconclusive = inhibition above about 80% without an active follow-up result; inactive = below that; test concentration not stated here.

A short description of this experiment: M. tuberculosis H37Rv growth inhibitors, H37Rv strain (AID 1626).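 Note: bacteria incubated seven days before Alamar blue readout; 0% = bacteria only wells and 100% = bacteria with antibiotic wells.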 Particulars: active compounds read high, concentration not given here.
One may read the inhibition as the drop in the measured response relative to a control, in per cent. On to `CCOC(=O)C(C)Sc1nnc(NC(=O)c2cccc([N+](=O)[O-])c2C)s1` (centres undefined), for which the inhibition was 27%.
`COCCSc1nnc(NC(=O)c2ccc(OC)c([N+](=O)[O-])c2)s1`: the inhibition was -5.62%.
Then `O=C(NCc1cccs1)c1cccc(S(=O)(=O)N2CCCCC2)c1`, with -1.3%; and `O=[N+]([O-])c1cccc(N=NN(CCO)c2cccc([N+](=O)[O-])c2)c1`, with 7.57%.
Then `Cc1ccc(NC(=O)c2cncc(Br)c2)c([N+](=O)[O-])c1`, with 5.6%; and `OCCNc1nc(-c2ccccc2)nc2c1oc1ccccc12`, with 1.56%.
For the compound `O=C(Nc1ccccc1)c1nnsc1S(=O)c1ccc(Cl)cc1` (centres undefined), the inhibition was 47.2%.
Then `CN(C)C(=O)c1nnsc1Sc1ccc(Cl)cc1`, with -1.74%; and `CCCNC(=O)NS(=O)(=O)c1ccc(Cl)cc1`, with -12.9%; and `O=C(c1ccc(S(=O)(=O)c2ccc(Cl)cc2)cc1)N1CCOCC1`, with -6.61%.
Then `O=C(Nc1ccccc1)c1nnsc1S(=O)(=O)c1ccc(Cl)cc1`, with 2.07%.
With `CCCNC(=O)c1nnsc1Sc1ccc(Cl)cc1`, the inhibition was 18.6%.
Regarding `CNC(=O)c1nnsc1S(=O)c1ccc(Cl)cc1` (centres undefined), the inhibition was 78.9%.
The figure for `N/C(=N\S(=O)(=O)c1ccc(Cl)cc1)N1CCOCC1` is -5.14%.
For the compound `CNC(=O)CCC(=O)Nc1ccc(C)cc1`, the inhibition is -1.09%.
Take `COc1ccc(C2C(C(=O)O)CCC(=O)N2c2ccc(C)cc2)cc1OC` (centres undefined): the inhibition is -2.58%.
Then `C=C(C)Cn1c(SCCCO)nc2c1c(=O)[nH]c(=O)n2C`, with -7.43%; and `O=C(NC1CC1)C1=COCCO1`, with -8.37%; and `O=C(Nc1ccccc1N1CCOCC1)c1cc(F)cc(F)c1`, with -4.82%.
For `N#Cc1cc(C(=O)c2cc(Cl)ccc2O)cn(-c2ccccc2)c1=O`, the inhibition is -3.03%.
For the compound `Cc1ccc(C(=O)NNC(=O)Cn2nnc3ccccc32)cc1`, the inhibition was -15.4%.
The figure for `CN1CCN(C(=O)c2cnn(-c3ccccc3)c2NC(=O)c2ccccc2)CC1` is -6.4%; for `O=C(N/N=C/c1cccc([N+](=O)[O-])c1)c1cccs1` it is 4.78%.
Then `COc1ccc(C(C)=O)cc1COC(=O)c1ccc(S(=O)(=O)N(C)C)cc1`, with -3.54%.
Then `O=C(Nc1ccn(Cc2c(F)c(F)cc(F)c2F)n1)c1cccc(Cn2cc([N+](=O)[O-])cn2)c1`, with 2.31%.
For `CC1=C(C(=O)N2CCOCC2)C(c2c(F)cccc2F)NC(=O)N1` (centres undefined), the inhibition was -2.62%.
Then `CCOC(=O)C1CCCN(S(=O)(=O)c2ccc(S(N)(=O)=O)cc2)C1` (centres undefined), with -2.7%; and `O=C(c1cc(Cl)ccc1Cl)N1CCOCC1`, with -11%.
The figure for `Cc1nnsc1-c1c(C(=O)N2CCOCC2)c(C)nn1-c1ccc(Cl)cc1` is 3.63%; for `Cc1c(C(=O)Nc2cccc(S(=O)(=O)N3CCCC3)c2)oc2ccccc12` it is 0.77%; for `CCC(CC)C(=O)Nc1cccc(C(=O)Nc2ccc3c(c2)OCO3)c1` it is 0.36%.
Then `CC1CC(C)CN(C(=O)c2ccc3c(c2)N(Cc2ccccc2)CCS3)C1` (centres undefined), with 8.05%.
Regarding `CC1Cc2ccccc2N1C(=O)Cn1c(=O)cc(O)c2ccccc21` (centres undefined), the inhibition was -9.25%.
As to `COCCCn1c(SCC(=O)Nc2ccc(C)cc2)nc2ccccc2c1=O`, the inhibition was -3.97%.
Consider `O=C(CSc1nc2ccccc2[nH]1)Nc1nc(-c2cccc(Br)c2)cs1`, for which the inhibition was 9.78%.
Take `CCCCn1c(SCC(=O)Nc2nccs2)nc2ccccc2c1=O`: the inhibition was -6.31%.
The figure for `CN(C)CCCn1c(SCC(=O)N2c3ccccc3Sc3ccccc32)nc2ccccc2c1=O` is 0.3%; for `CC(=O)c1nnn(-c2ccc([N+](=O)[O-])cc2)c1C` it is -0.32%; for `c1ccc2c(-c3cn4ccccc4n3)c[nH]c2c1` it is -5.8%.
`Cc1ccccc1N1CCN(CCCN2C(=O)CC(=C(c3ccccc3)c3ccccc3)C2=O)CC1`: the inhibition is 0.08%.
Regarding `O=C1CC(=C2c3ccccc3-c3ccccc32)C(=O)N1CCCCN1CCN(c2ccccc2)CC1`, the inhibition was 8.38%.
The figure for `O=C1CC(=C(c2ccccc2)c2ccccc2)C(=O)N1CCCN1CCN(c2cccc(Cl)c2)CC1` is 12.8%.
Turning to `O=C1CC(=C(c2ccccc2)c2ccccc2)C(=O)N1CCN1CCN(c2cccc(Cl)c2)CC1`, the inhibition was 5.45%.
With `COc1cccc(C2C(C(=O)c3cccs3)=C(O)C(=O)N2CCN(C)C)c1OC` (centres undefined), the inhibition was -9.59%.
The figure for `Cc1ccc(NP(=O)(Nc2ccc(C)cc2)Oc2ccccc2)cc1` is 5.95%; for `O=C(NCc1ccccc1Cl)C1CCCN(c2nc3ccsc3c(=O)s2)C1` (centres undefined) it is 1.18%; for `NC(=O)c1nsc(C(=O)N(CC(=O)NCc2ccc3c(c2)OCO3)C2CCCC2)c1N` it is 0.67%.
Turning to `C=CCNC(=O)/C(C#N)=C/c1c(C)nn(-c2ccc(Cl)cc2)c1Cl`, the inhibition was 4.6%.
The figure for `O=C(CC(Nc1ccccc1Cl)C(=O)OCC(=O)c1cccs1)c1ccccc1` (centres undefined) is -5.28%; for `CC(=O)NC(Cc1ccccc1)C(=O)OCC(=O)c1ccc(Br)cc1` (centres undefined) it is -1.27%; for `COc1ccccc1NC(CC(=O)c1ccccc1)C(=O)OCC(=O)c1ccc(F)cc1` (centres undefined) it is 78.2%.
The figure for `O=C(CC(Nc1cccc(Cl)c1Cl)C(=O)OCC(=O)c1cccs1)c1ccccc1` (centres undefined) is -5.78%; for `Cc1ccc(C(=O)NCCCN2CCOCC2)cc1` it is 3.65%.
The figure for `COc1ccc2c(c1)S/C(=C\C(=O)c1ccncc1)N2C` is 0.94%; for `COC(=O)c1ccc2c(c1)N(Cc1nc(-c3cccc(C)c3)oc1C)C(=O)C1CCCN21` (centres undefined) it is 8.29%; for `Cc1ccc(/C=C/C(=O)c2nc3ccccc3[nH]2)cc1` it is 0.43%.
`O=C(/C=C/c1ccc(Cl)cc1Cl)c1nc2ccccc2[nH]1`: the inhibition is 0.46%.
On to `C/C(=N/NC(=O)CNC(=O)c1cccnc1)c1ccco1`, for which the inhibition was 7.49%.
Then `COc1cccc(CNC(=O)C2CCN(S(=O)(=O)c3c(C)nn(C)c3C)CC2)c1`, with -0.47%.
